High-throughput results as filed in PubChem BioAssay.
Hits are enriched below; roughly 5.2% of the tested compounds scored in any of these assays.
A3G deaminase: blocks human APOBEC3G single-stranded DNA deamination | Q9HC16 | recombinant A3G, ssDNA deamination FAM/TAMRA fluorescence | inhibition, % at 20 µM | 0.28% of 330,000 active | AID 493012;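 active = inhibition of at least 40% at 20 µM, with no more than 30% in the related APOBEC3A deaminase screen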;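 note: plate controls were DMSO wells with A3G for no effect and wells lacking A3G enzyme for full effect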
NRP1-CendR mod: NRP-1/CendR interaction modulation; FAM-RPARPAR peptide binding to NRP-1, fluorescence polarization; AID 602438; inhibition, % at 25 µM; 0.85% of 360,000 active; O14786;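 active = inhibition or corrected inhibition above about 18%, plus a signal ratio from 0.5 to 1.5, limit read from the data, passing the limit was not always enough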
Yeast superoxide: yeast age-related superoxide inhibition as caloric restriction mimetic | superoxide response (% of plate mean), % at 10 µM | 0.18% of 330,000 active | S. cerevisiae aged cells, superoxide DHE fluorescence; stronger effect = lower value;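 active = superoxide response under a set limit, about three screen SD below normal, cut at about 65% in these data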;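 note: yeast aged for seven days with compound at 30 °C before DHE staining; 100% = average MFI of all compound-treated wells on the plate with controls excluded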
M18AAP inhibitor: PfM18AAP enzyme inhibition. recombinant PfM18AAP, H-Glu-NHMec fluorogenic cleavage. inhibition, % at 7.35 µM. 1.2% of 290,000 active. AID 1822;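 active = inhibition above the campaign mean inhibition over all tested compounds plus 3 SD, cut at about 28% in these data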;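 note: 0% = plate median of test compound wells and 100% = 2 mM ZnCl2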
ALR H2O2 inh: inhibitors of human sulfhydryl oxidase ALR. 3.8% of 290,000 active. inhibition, % (no concentration beside the values). P55789. purified ALR, DTT oxidation, H2O2 HRP-luminol luminescence;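 active = mean replicate inhibition above about 79%, with every replicate also reaching it, limit read from the data; inconclusive = only one of the two criteria met; inactive = mean below limit and not every replicate reaching it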
Target sequence (P55789 whole entry, looked up): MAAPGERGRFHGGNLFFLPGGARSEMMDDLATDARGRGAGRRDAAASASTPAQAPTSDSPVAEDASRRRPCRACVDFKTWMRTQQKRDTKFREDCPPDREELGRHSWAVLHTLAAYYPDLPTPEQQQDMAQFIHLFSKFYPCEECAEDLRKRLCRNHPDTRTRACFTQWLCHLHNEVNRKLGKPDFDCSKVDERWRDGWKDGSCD
APOBEC3A inh: inhibitors of human APOBEC3A DNA deaminase | AID 493011 | 0.41% of 330,000 active | P31941 | inhibition, % at 20 µM | recombinant A3A, FAM/TAMRA ssDNA deamination fluorescence;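 active = at least 40% inhibition at 20 µM here, with at most 30% in a related deaminase screen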;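 note: plate controls were A3A with DMSO for no effect and wells lacking A3A enzyme for full effect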
Target sequence (P31941 whole entry, looked up): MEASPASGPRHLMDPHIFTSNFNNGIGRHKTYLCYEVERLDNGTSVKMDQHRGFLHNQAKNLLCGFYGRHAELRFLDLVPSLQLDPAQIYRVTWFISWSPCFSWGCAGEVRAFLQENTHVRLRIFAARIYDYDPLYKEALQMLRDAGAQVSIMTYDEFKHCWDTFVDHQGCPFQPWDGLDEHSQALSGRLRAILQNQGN
A3G conf: confirmation of human APOBEC3G DNA deaminase inhibitors; shares compounds with A3G deaminase; recombinant A3G ssDNA deaminase, UDG/FAM-TAMRA fluorescence; inhibition, % at 20 µM; 72% of 890 active;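 active = inhibition reaching a set limit in any replicate at 20 µM, the limit being 80% of the first screen's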
UDG ctr A3G: inhibits E. coli UDG, flagging false APOBEC3G inhibitors | shares compounds with A3G deaminase | UDG counterscreen, FAM/TAMRA oligo fluorescence | inhibition, % at 20 µM | 710 tested, under 10 active | AID 504715;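 active = compounds giving 40% or more inhibition at 20 µM in any one of the three replicates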;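 note: plate controls were DMSO wells with UDG and oligo for no effect and DMSO wells lacking both for full effect; inhibitors lower the FAM signal released by uracil excision and alkaline cleavage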
Target sequence (P12295 whole entry, looked up): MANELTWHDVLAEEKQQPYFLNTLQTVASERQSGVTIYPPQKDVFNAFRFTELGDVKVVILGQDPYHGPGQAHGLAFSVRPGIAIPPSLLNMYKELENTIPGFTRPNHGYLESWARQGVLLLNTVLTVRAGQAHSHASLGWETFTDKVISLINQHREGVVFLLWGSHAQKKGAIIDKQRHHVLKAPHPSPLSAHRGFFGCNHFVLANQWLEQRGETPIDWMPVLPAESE
Starred values were filed as active, the others as inactive; ? = inconclusive; . = no result given.

SMILES	A3G deaminase	NRP1-CendR mod	Yeast superoxide	M18AAP inhibitor	ALR H2O2 inh	APOBEC3A inh	A3G conf	UDG ctr A3G
COc1ccc(/C=C/C(=O)Nc2ccccc2C(F)(F)F)cc1OC	1	-8	113	1	-4	0	.	.
Cc1ccc2sc(N(CCCN(C)C)C(=O)CN3C(=O)c4ccccc4C3=O)nc2c1C	-1	8	108	-1	-45	6	.	.
Cc1ccccc1N1C(=O)CC(N2CCN(C(=O)c3ccco3)CC2)C1=O (stereo not given)	6	12	98	-12	-1	-1	.	.
C=C(C)C(=O)Nc1cccc(C2=NOC3(C2)C[C@H](C(N)=O)N(C(=O)c2ccccc2C(=O)c2ccccc2)C3)c1 (stereo not given in full)	83*	-13	98	.	.	19	88*	0
CC(=O)c1ccc(NC(=O)CN2c3cccc4cccc(c34)S2(=O)=O)cc1	0	5	98	.	-19	1	.	.
Cc1nc2c(=O)[nH]c(=S)n(C)c2nc1C	52*	11	108	10	5	-2	20	-35
CC(C)n1cc(CN2CCC(n3nccc3NC(=O)Cc3ccccc3)CC2)cn1	71*	3	101	-2	-10	4	4	.
CNc1n[nH]c(=S)s1	67*	8	87	0	34	-4	76*	-6
O=c1c2cc(F)ccc2sn1-c1ccccc1	86*	3	126	.	48	3	88*	-3
O=C(O)Cc1ccc2ccc3ccccc3c2c1	-8	6	112	.	-2	-6	.	.
S=c1nc[nH]c2c1[nH]c1ccccc12	48*	-1	82	11	98*	-4	71*	-1
O=c1c2ccccc2nc2n1C(CBr)CS2 (stereo not given)	-5	-1	109	2	2	0	.	.
S=c1[nH]nc(-c2ccccn2)n1/N=C/c1c(Cl)cccc1Cl	71*	-1	89	-8	.	-1	93*	0
COc1cccc(/C=N/n2c(-c3cc(C)[nH]n3)n[nH]c2=S)c1	49*	6	111	8	.	-3	83*	-2
C/C(=N\Nc1nc(N)cc(Cl)n1)c1ccc(F)cc1	-4	9	87	8	3	-3	.	.
O=C1c2ccccc2CN1CCNS(=O)(=O)c1ccc2ccccc2c1	30	1	88	-2	.	0	.	.
Cc1ccccc1/C=N/n1c(-c2ccccn2)n[nH]c1=S	72*	2	101	2	.	-5	98*	1
CN1/C(=C/C=C(C#N)C#N)C=Cc2ccccc21	0	140	92	9	3	-1	.	.
Cc1ccc(-c2nc(SC(C)C(=O)NC3CC3)n[nH]2)cc1 (stereo not given)	.	-3	.	.	.	.	.	.
COc1ccc(CN2CCNC(=O)C2CC(=O)N(Cc2nccn2C)C(C)C)c(OC)c1 (stereo not given)	43*	-8	99	0	-7	24	16*	-4
CC1CCCC(C)N1C(=O)COC(=O)c1cc(-c2cccs2)nn1-c1ccccc1 (stereo not given)	-8	-8	93	.	.	2	.	.
CCCCCCc1c(O)nc(SCCN2CCOCC2)[nH]c1=O	-1	8	95	-2	37	3	.	.
COc1cc(/C=N/n2c(-c3cc(C)[nH]n3)n[nH]c2=S)cc(OC)c1OC	47*	-123	96	-2	27	-6	76*	-1
O=c1c2ccccc2sn1-c1ccc(S(=O)(=O)N2CCCCC2)cc1	64*	6	112	12	-2	-2	65*	2
Nc1cccc2cc(-c3ccccc3)oc12	-9	-7	111	.	2	-8	.	.
SMILES	A3G deaminase	NRP1-CendR mod	Yeast superoxide	M18AAP inhibitor	ALR H2O2 inh	APOBEC3A inh	A3G conf	UDG ctr A3G
CC(/C=N/n1c(-c2ccccn2)n[nH]c1=S)=C\c1ccccc1	51*	15	96	-2	96*	2	37*	2
COC(=O)c1ccc(/C=N/Nc2nc(-c3ccc(C)cc3)cs2)cc1	45*	-6	109	-4	.	1	-4	.
CC(=O)c1cccc(NC(=O)COC(=O)c2cccs2)c1	-6	7	96	4	-2	-2	.	.
CC[n+]1c(C)sc2sc3ccccc3c21	55*	.	90	60*	55	25	67*	.
O=C1CN(C(=O)COc2ccccc2)c2ccccc2N1	2	10	100	-2	1	1	.	.
O=C(CN(CC(=O)N1CCOCC1)S(=O)(=O)c1ccc(Br)s1)N1CCOCC1	46*	4	96	0	-3	-1	58*	-2
Nc1nc(NCc2ccco2)nn1-c1ccccc1	-5	1	107	7	-4	-3	.	.
CC(C)C[C@H]1CN([C@@H](Cc2ccc(O)cc2)CN2CCC[C@H]2CN2C(=O)C(=O)NC[C@@H]2Cc2ccccc2)C(=O)C(=O)N1CCc1ccccc1	.	1	.	.	.	.	.	.
CCc1c(C)[nH]c2ccc(OC)cc2c1=S	44*	-9	.	2	.	-4	8	-2
S=c1[nH]nc(-c2ccccn2)n1/N=C/c1ccc(Cl)cc1	50*	-11	94	6	73	-6	82*	-4
NC(=O)C1(N2CCCCC2)CCN(C(=O)CSc2nc3ccccc3s2)CC1	-9	5	83	3	.	-7	.	.
Cc1ccc(CNc2cc(C(=O)O)ccc2C)s1	-10	-4	104	0	.	-7	.	.
CCOC(=O)c1c(NC(=O)CSc2nnnn2-c2ccc(OC)cc2)sc(C)c1C	45*	-6	92	-30	-3	-1	77*	-3
COc1ccc(NC(=S)NNC(=O)c2cccnc2)cc1OC	-7	1	85	11	41	-3	.	.
CN(CC(=O)Nc1cccnc1)S(=O)(=O)c1cc(Cl)ccc1Cl	1	5	117	5	-2	3	.	.
CC(C)NS(=O)(=O)c1ccc(NC(=O)C(C)OC(=O)CCC2CCCCC2)cc1 (stereo not given)	-8	9	.	.	.	0	.	.
CCC1CCc2c(sc(NC(=O)c3cnccn3)c2C(N)=O)C1 (stereo not given)	58*	1	94	23	.	-2	22	19
O=C1c2cccnc2-c2ncccc21	0	16	124	-4	.	1	.	.
Cc1n[nH]c(=S)n1/N=C/c1c(O)ccc2ccccc12	46*	5	101	2	-14	-3	85*	-2
O=C(NCCOc1cccc(Cl)c1Cl)c1cc(-n2cnnc2)ccc1Cl	-6	-7	87	-4	-5	-1	.	.
O=C(Nc1ccc([N+](=O)[O-])cc1)c1cccc(S(=O)(=O)Nc2ccccn2)c1	-3	-8	102	-13	-1	1	.	.
